E-sel TNF inh = TNF alpha driven E-selectin expression inhibition. HUVEC TNFa-induced E-selectin immunofluorescence, high content. inhibition, % at 2 µM. 120,000 tested, 0.71% active;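 active means inhibition above the batch mean plus 3 SD, and confirmed as a hit on visual image review, cut at about 43% in these data; inconclusive means passes the inhibition cutoff but fails visual image review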;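 further: 0% = TNF-stimulated DMSO wells and 100% = unstimulated control wells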
F-actin modifier = cytoskeleton assembly modification | HUVEC TNFa F-actin phalloidin imaging, high content | inhibition, % at 2 µM | 91,000 tested, 0.18% active | AID 836;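 active means inhibition above the batch mean plus 3 SD and confirmed as a hit by visual image inspection, cut at about 30% in these data, passing the limit was not always enough; inconclusive means above the inhibition threshold but rejected on visual inspection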
CYP2C19 act = cytochrome P450 2C19 (human) activation. 96,000 tested, under 10 active. recombinant CYP2C19, luciferin-H EGE luminescence; stronger effect = higher value; 0 = fully inhibited enzyme, 1 = untreated enzyme. activation factor at 5 µM;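 active means activation factor of at least 2 at 5 µM in the primary screen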;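 further: 0 = wells with 2.5 mM tranylcypromine and 1 = vehicle-only wells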
Target sequence (P33261 whole entry, looked up): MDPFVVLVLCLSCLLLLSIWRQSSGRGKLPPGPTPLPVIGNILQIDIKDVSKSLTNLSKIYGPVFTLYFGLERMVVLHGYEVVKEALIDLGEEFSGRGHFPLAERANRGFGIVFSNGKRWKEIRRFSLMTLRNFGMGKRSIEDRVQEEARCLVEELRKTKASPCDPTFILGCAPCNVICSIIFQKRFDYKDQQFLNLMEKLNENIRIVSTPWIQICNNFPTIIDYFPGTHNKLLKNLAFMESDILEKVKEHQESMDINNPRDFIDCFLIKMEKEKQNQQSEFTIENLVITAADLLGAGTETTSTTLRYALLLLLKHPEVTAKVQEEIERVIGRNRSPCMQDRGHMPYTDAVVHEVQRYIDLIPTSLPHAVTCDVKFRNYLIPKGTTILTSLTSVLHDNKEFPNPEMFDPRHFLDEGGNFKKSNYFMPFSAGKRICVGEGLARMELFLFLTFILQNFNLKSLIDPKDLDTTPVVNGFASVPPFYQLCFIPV
CYP2C9 act = CYP2C9 (human) activation; P11712; recombinant CYP2C9, luciferin-H conversion, luminescence; stronger effect = higher value; factor 1 = untreated enzyme, 0 = blocked; activation factor at 5 µM; 96,000 tested, 1.4% active; AID 1024;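 active means activation factor of 2 or more for CYP2C9 at a 5 µM dose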;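 further: 0 = sulfaphenazole-blocked wells and 1 = vehicle-only wells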
CYP2C19 inh = inhibitors of human CYP2C19; CYP2C19 Supersomes, luciferin-H EGE luminescence, 30 min; 96,000 tested, 21% active; inhibition, % at 5 µM;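 active means CYP2C19 inhibition above a set limit at 5 µM in the primary screen, cut at about 50% in these data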;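 further: plate controls were negative control wells for no effect and 2.5 mM tranylcypromine positive control for full effect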
CYP2C9 inhib = blocks human cytochrome P450 2C9. CYP2C9 Supersomes, luciferin-H conversion, luminescence. AID 777. P11712. inhibition, % at 5 µM. 96,000 tested, 20% active;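 active means blocking of liver enzyme CYP2C9 beyond about 50% at 5 µM, limit read from the data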
* marks the source's active call; other numbers are inactive results. Hits are enriched below; roughly 22% of the tested compounds scored in any of these assays.

For CCCSCC(=O)Nc1ncc2c(n1)-c1ccccc1CC2 the results were E-sel TNF inh -25.
For COc1cc(CC(=O)O)c(C(C)=O)cc1OC the results were E-sel TNF inh 33, F-actin modifier 12, CYP2C19 act 1.1, CYP2C9 act 1, CYP2C19 inh -9 and CYP2C9 inhib -3.
CCOc1ccccc1OCCCC(=O)N1CCN(S(=O)(=O)c2ccc(C)cc2)CC1 was read as E-sel TNF inh -34, CYP2C19 act 0.1, CYP2C9 act 0.5, CYP2C19 inh 86* and CYP2C9 inhib 46.
C(=C\c1ccccc1)/CN1CCN(c2ncnc3c2oc2ccccc23)CC1 was read as F-actin modifier -7, CYP2C19 act 0.9, CYP2C9 act 0.6, CYP2C19 inh 13 and CYP2C9 inhib 40.
For CCOc1ccc(-n2c(SCC(=O)Nc3nccs3)nc3c(c2=O)SCC3)cc1 the results were E-sel TNF inh -35, CYP2C19 act 0.9, CYP2C9 act 0.9, CYP2C19 inh 11 and CYP2C9 inhib 10.
`COC(=O)C1C(=O)C2=C(CC1C)NC(C)=C(C(=O)OC(C)C)C2c1ccc(C)o1` (stereo not drawn) gave E-sel TNF inh -1, F-actin modifier -11, CYP2C19 act 0.8, CYP2C9 act 0.4, CYP2C19 inh 21 and CYP2C9 inhib 59*.
For COc1ccc(Cc2nnc(N)s2)cc1 the results were E-sel TNF inh -31, F-actin modifier 9, CYP2C19 act 1, CYP2C9 act 1, CYP2C19 inh 2 and CYP2C9 inhib 1.
For CC(C)N1CC(C(=O)Nc2ccc(Br)c(Cl)c2)CC1=O (stereo not drawn) the results were E-sel TNF inh -19, F-actin modifier -10, CYP2C19 act 0.7, CYP2C9 act 0.8, CYP2C19 inh 26 and CYP2C9 inhib 18.
`CCc1nnc(NC(=O)CSc2nnc(CNC(=O)c3cc(OC)c(OC)c(OC)c3)o2)s1` gave E-sel TNF inh 30.
Screening CCOc1ccc(S(=O)(=O)N2c3ccccc3CC2C)cc1 (stereo not drawn) returned E-sel TNF inh -15, F-actin modifier 24, CYP2C19 act 0.5, CYP2C9 act 0.1, CYP2C19 inh 52* and CYP2C9 inhib 94*.
Screening Cc1ccc(OC(F)F)c(NC(=O)Nc2cccc(C(F)(F)F)c2)c1 returned E-sel TNF inh 12, F-actin modifier -3, CYP2C19 act 0.9, CYP2C9 act 0.9, CYP2C19 inh 12 and CYP2C9 inhib 15.
ClC(Br)=C(n1cnc2ccccc21)n1cnc2ccccc21 was read as E-sel TNF inh -1, F-actin modifier 7, CYP2C19 act 0.2, CYP2C9 act 0.1, CYP2C19 inh 75* and CYP2C9 inhib 88*.
`COc1ccc(/C(C)=N\NC(=O)CSc2nnc(C)s2)cc1` gave E-sel TNF inh 2.
For CO/N=C/NC(=O)N1OC[C@@H]2COc3ccc4ccccc4c3[C@@H]21 the results were E-sel TNF inh -8, F-actin modifier -8, CYP2C19 act 0.4, CYP2C9 act 0.9, CYP2C19 inh 57* and CYP2C9 inhib 9.
Screening Cc1c(Br)cc(-c2nnco2)cc1Br returned E-sel TNF inh -7, CYP2C19 act 1.1, CYP2C9 act 2.9*, CYP2C19 inh -10 and CYP2C9 inhib -189.
For COC(=O)C1(C)NC(c2cccs2)C2C(=O)N(c3ccc(F)cc3)C(=O)C21 (stereo not drawn) the results were E-sel TNF inh 5, F-actin modifier 6, CYP2C19 act 1, CYP2C9 act 1.2, CYP2C19 inh -2 and CYP2C9 inhib -22.
`CCOC(=O)c1cc2c(nc1NC(=S)NCc1ccccc1)CCCC2` gave E-sel TNF inh -9.
For COc1ccc(OC)c(C(=O)c2nc3c(n2O)CCCCC3)c1 the results were E-sel TNF inh -22, F-actin modifier -1, CYP2C19 act 0.7, CYP2C9 act 0.5, CYP2C19 inh 34 and CYP2C9 inhib 51*.
Screening O=C1c2ccsc2SCCN1Cc1cccc(Cl)c1 returned E-sel TNF inh -6, F-actin modifier 0, CYP2C19 act 0.6, CYP2C9 act 0.6, CYP2C19 inh 45 and CYP2C9 inhib 40.
Screening CC1(C)CC(=O)C(C=Nc2ccc3[nH]ncc3c2)=C(O)C1 returned F-actin modifier 19, CYP2C19 act 0, CYP2C9 act 0.5, CYP2C19 inh 100* and CYP2C9 inhib 49.
COCc1nnc(NC(=O)CC(C)c2ccccc2)s1 (stereo not drawn) was read as E-sel TNF inh -21, F-actin modifier 0, CYP2C19 act 0.7, CYP2C9 act 0.8, CYP2C19 inh 28 and CYP2C9 inhib 21.
Screening CCOC(=O)CCn1cc(F)c(=O)n(Cc2ccccc2)c1=O returned E-sel TNF inh 4, F-actin modifier 25, CYP2C19 act 0.5, CYP2C9 act 0.9, CYP2C19 inh 52* and CYP2C9 inhib 11.
Screening N#Cc1c(N)sc(=S)c2c1CCN(Cc1ccccc1)C2 returned CYP2C19 act 0.3, CYP2C9 act 0.3, CYP2C19 inh 74* and CYP2C9 inhib 69*.
For O=C1NC2(CCCCC2)NN1c1ccccc1 the results were E-sel TNF inh 9, F-actin modifier -14, CYP2C19 act 0.6, CYP2C9 act 1.2, CYP2C19 inh 42 and CYP2C9 inhib -17.
COc1cccc(C2CC(c3ccccc3)n3ncnc3N2)c1 (stereo not drawn) was read as F-actin modifier -4, CYP2C19 act 0.5, CYP2C9 act 0.8, CYP2C19 inh 51* and CYP2C9 inhib 24.
`CC(C)CCNC(=O)c1cc(-c2ccncc2)nc2ccc(S(=O)(=O)N3CCOCC3)cc12` gave E-sel TNF inh -11.
For C=CCOc1ccc(C2NC(=O)NC(C)=C2C(=O)OC)cc1 (stereo not drawn) the results were E-sel TNF inh -96, F-actin modifier 12, CYP2C19 act 0.6, CYP2C9 act 0.6, CYP2C19 inh 44 and CYP2C9 inhib 39.
CC(C)OC(=O)CC(=O)CSc1nc2c(cc1C#N)CCCCCC2 was read as E-sel TNF inh 11, F-actin modifier 18, CYP2C19 act 0.5, CYP2C9 act 0.4, CYP2C19 inh 47 and CYP2C9 inhib 63*.
CC1=NNC(=O)C1CCC(=O)N/N=C\c1ccccc1[N+](=O)[O-] (stereo not drawn) was read as E-sel TNF inh -53, F-actin modifier -1, CYP2C19 act 0.9, CYP2C9 act 1, CYP2C19 inh 10 and CYP2C9 inhib 1.
For CCN(CC)CC#CC(C)(C)OC(C)=O the results were E-sel TNF inh 6 and F-actin modifier 8.
COc1ccc2oc(=O)c(C(=O)N3CCc4ccccc43)cc2c1 was read as E-sel TNF inh -18, F-actin modifier -19, CYP2C19 act 1, CYP2C9 act 2.2*, CYP2C19 inh 0 and CYP2C9 inhib -117.

Bioassay records from PubChem.
